# Measured values taken from PubChem BioAssay (NCATS).
# Results filed as inconclusive are left out. A call without a number means that no potency is given here. Active and inactive are the calls of the source. Unless noted, calls follow the shape of the dose curve; as a rule, active = well fitted curve in the direction sought with a large enough effect; inconclusive = small, poorly fitted or top-dose-only effect, or another doubt; inactive = no such curve, though single readings can be large; an effect the other way counts as inactive or inconclusive.
# Experiments:
# [1] = qHTS of Nrf2 Activators: LOPAC Validation (AID 624149)
# In short: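 Following overnight seeding in 5% FBS OPTI-MEM, AREc32_Fluc cells receive compounds for a 24 hr incubation at 37 deg C with 5% CO2. Steady-Glo is added, and after 30 min at RT luminescence is recorded.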
# [2] = HTS Assay for Allosteric Antagonists of the Human D2 Dopamine Receptor: Hit Validation in HTRF (AID 624455);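 also: stable D1 dopamine receptor cell line scored for blocking the D1 response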
# In short: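 Validation of hits used D1 receptor stably expressed in cells with HTRF detection of response inhibition; origin screen measured calcium flux following EC80 dopamine in a force-coupled, inducible Hek293 Trex D2 cell line.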
# [3] = target: Arylsulfatase A (Homo sapiens) (UniProt P15289); assay: qHTS screen for enhancers of Arylsulfatase A (ASA1): LOPAC Validation Assay (AID 720538); also: potency is read from the fitted curve at half-maximal effect
# In short: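 SV40-transformed skin fibroblasts from an MLD patient (ASA-I179S) were treated with compounds for 48h at 37 degree C, then lysed with 0.5mM pNCS final substrate for 14h at room temperature; NaOH stop, fluorescence read (Ex=525 nm; Em=598 nm).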
# [4] = qHTS for compounds that reverse cellular toxicity of Amyloid beta (A-beta) peptide in yeast: LOPAC Validation Assay (AID 720559)
# In short: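 Yeast cells expressing toxic A-beta were combined with pinned compounds in growth medium and incubated 48 hr at 30 C. Growth was read as absorbance at 600 nm and normalized to DMSO and to an equimolar FeCl3/clioquinol positive control.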
# [5] = qHTS for Activators of Parkin Expression: LOPAC Validation Assay (FLuc Reporter) (AID 720573)
# In short: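 Neuronal cell line stably carrying FLuc/NLuc coincidence reporter under Parkin promoter; cells plated 24 h, then compounds added in 7-point dose response for 24 h at 37 C. FLuc luminescence read; normalized to DMSO and positive control (100%).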
# [6] = target: T1, Hexokinase-4 (Homo sapiens) + Glucokinase regulatory protein (Homo sapiens) (UniProt P35557+Q14397); assay: qHTS assay for inhibitors of recombinant human GCK-GKRP interaction: Diaphorase-coupled assay (AID 743205)
# In short: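 GST-GCK (10 nM) with FLAG-GKRP (10 nM), 5 mM glucose and 0.4 mM ATP in pH 7.6 Hepes; compounds preincubated 20 min with substrate. G6PDH/diaphorase coupling converts resazurin to resorufin, read kinetically (ex 525/em 590 nm) for 30 min.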
# [7] = target: T1, Hexokinase-4 (Homo sapiens) + Glucokinase regulatory protein (Homo sapiens); assay: qHTS assay for inhibitors of recombinant human GCK-GKRP interaction: ADP-Glo assay (AID 743206)
# In short: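 Pin-transferred compounds meet a 15 nM GST-GCK/15 nM FLAG-GKRP/2 uM S6P mix (dispense concentrations). ATP is then added to 0.4 mM final with 5 mM glucose, and the reaction runs 60 min at room temperature. ADP is quantified luminescently.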
# [8] = target: T1, Hexokinase-4 (Homo sapiens) + Glucokinase regulatory protein (Homo sapiens); assay: qHTS assay for inhibitors of recombinant human GCK-GKRP interaction: HTRF assay (AID 743207)
# In short: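 GST-GCK and FLAG-GKRP (5 nM each) were combined with 2 uM S6P in pH 7.1 Hepes/MgCl2/KCl/DTT buffer, then compound and anti-FLAG XL665/anti-GST K antibodies were added. After 60 min at room temperature, HTRF 665/615 nm emission was read.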
# [9] = Natriuretic polypeptide receptor (hNpr1) antagonism - Pilot counterscreen GloSensor control cell line (AID 1347045; calls by dose curve; also: potency is read from the fitted curve at half-maximal effect)
# In short: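 The SNP-driven cGMP luminescence signal (50 uM, 20 min, room temperature) was measured in GloSensor HEK293 control cells. Compounds were tested as a LOPAC titration series and preincubated for 30-50 min.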
# [10] = target: Atrial natriuretic peptide receptor 1 (Homo sapiens) (UniProt P16066); assay: Natriuretic polypeptide receptor (hNpr1) antagonism - Pilot screen (AID 1347049; calls by dose curve;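 also: HEK293 cells with hNpr1 and GloSensor cGMP luciferase stimulated by 0.1 nM hNppA; agonist-evoked cGMP luminescence read 20 min after hNppA addition; potency is read from the fitted curve at half-maximal effect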)
# In short: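 Cells expressing receptor plus cGMP biosensor are seeded and incubated overnight at 37C, then loaded with GloSensor reagent (2% final) at room temperature for 2 h. Library compounds go on for 30 min. A pre-read precedes agonist (hNppA, 0.1 nM final) and a 20-min readout.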
# [11] = target: Atrial natriuretic peptide receptor 2 (Homo sapiens) (UniProt P20594); assay: Natriuretic polypeptide receptor (hNpr2) antagonism - Pilot subtype selectivity assay (AID 1347050; calls by dose curve; also: potency is read from the fitted curve at half-maximal effect)
# In short: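 Read-out: GloSensor luminescence (CCD imager), baseline vs post-stimulation. HEK293 cells expressing hNpr2; compounds pre-incubated 30-50 min at ambient temperature; hNppC 1 nM final, 20 min.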
# [12] = target: T2, Tyrosine-protein phosphatase non-receptor type substrate 1 (Homo sapiens) + Leukocyte surface antigen CD47 (Homo sapiens) (UniProt P78324+Q08722); assay: CD47-SIRPalpha protein protein interaction - LANCE assay qHTS validation (AID 1347057; active = well fitted curve in the direction sought with a large enough effect in the signal ratio, with a control signal flat, not every such curve was filed as active; the % refers to the signal ratio; also: series mostly up to about 38 µM)
# In short: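 Inhibition of soluble CD47/SIRPalpha ectodomain association by titrated compounds, measured as 665/615 nm time-resolved FRET ratio after sequential 30 min room-temperature incubations.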
# [13] = target: T2, Tyrosine-protein phosphatase non-receptor type substrate 1 (Homo sapiens) + Leukocyte surface antigen CD47 (Homo sapiens); assay: CD47-SIRPalpha protein protein interaction - HTRF assay qHTS validation (AID 1347058; active = well fitted curve in the direction sought with a large enough effect in the signal ratio, not every such curve was filed as active; the % refers to the signal ratio; also: series mostly up to about 38 µM)
# In short: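 Soluble extracellular domains (6His-CD47, Avi-tag-biotinylated SIRPalpha) in PBS pH 7.4 with 0.05% IGEPAL CA-630. Compounds were preincubated 30 min at RT with CD47 and anti-His-Eu, then SIRPalpha and SAV-XL665 were added. TR-FRET 665/615 ratio.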
# [14] = target: T2, Tyrosine-protein phosphatase non-receptor type substrate 1 (Homo sapiens) + Leukocyte surface antigen CD47 (Homo sapiens); assay: CD47-SIRPalpha protein protein interaction - Alpha assay qHTS validation (AID 1347059)
# In short: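 In PBS (pH 7.4) with 0.05% IGEPAL CA-630, compound is preincubated with biotin-Avi-SIRPalpha ectodomain before His-CD47 ectodomain and affinity beads are added. Light-protected room-temperature incubations; AlphaScreen readout.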
# [15] = target: Lysine-specific demethylase 5B (Homo sapiens) (UniProt Q9UGL1); assay: Optimization screen for KDM5B Histone Demethylases FDH coupled qHTS against the LOPAC library (AID 1347166)
# In short: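 KDM5BDeltaAP (200nM final) in 50mM HEPES pH 7.5, 0.01% Tween-20 was preincubated with compound for 10 min at room temperature. A substrate mix of 12.5uM H3K4Me3, 25uM a-ketoglutarate, ascorbate, Fe2+, NAD+ and formaldehyde dehydrogenase was then added. NADH fluorescence (340/450 nm) was read initially and after 30 min.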
# [16] = qHTS for inhibitors of adenylyl cyclases using a fission yeast platform: a pilot screen against the NCATS LOPAC library (AID 1347410)
# In short: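 S. pombe CHP2027 (AC9-GNAS-PDE4D2) carrying a PKA-repressed fbp1-GFP reporter was exposed to LOPAC compounds (final up to 57 µM) for 18 h at 30C in the dark, in EMM with histidine, lysine and uracil; GFP gain-of-signal read by laser scanning cytometry.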
# [17] = Validation qHTS assay for inhibitors of Activation Induced Cytidine Deaminase (AID): UDG Counterscreen signal (AID 1347427)
# In short: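 Fluorescence at 560 nm excitation, 665 nm emission reports UDG signal after 250 mM NaOH (2x) addition and 30 min. Enzymes (AID 1 uM, UDG 2 U/mL, at 4/3x) preincubated 10 min with compound, then 4 h with 4x 250 nM DJC20/DJC23 substrate at room temperature.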
# [18] = target: Single-stranded DNA cytosine deaminase (Homo sapiens) (UniProt Q9GZX7); assay: Validation qHTS assay for inhibitors of Activation Induced Cytidine Deaminase (AID): AID signal (AID 1347429)
# In short: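 Compounds (up to 114 uM final) are tested against AID plus UDG using DJC20/DJC23 FRET substrate. Reactions incubate 4 hr at room temperature, receive NaOH for 30 min, and are read at Ex 540/Em 590 nm.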
# [19] = target: Papain (Carica papaya) (UniProt P00784); assay: Primary qHTS assay for inhibitors of the protease papain (AID 1645873);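 also: papain turnover of Z-FR-AMC read as the AMC fluorescence gain over 10 min; series mostly up to about 50 µM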
# [20] = target: Metallo-beta-lactamase type 2 (Klebsiella pneumoniae) (UniProt C7C422); assay: qHTS to identify inhibitors of the New Delhi Metallo-beta-lactamase (NDM): assay validation screen against the NCATS LOPAC Collection (AID 1794843); also: series mostly up to about 38 µM
# In short: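 Absorbance at 485 nm from nitrocefin turnover (50 uM solution added), read at plateau, gives the read-out. Compounds in DMSO were incubated first with 2 nM final NDM-1 in pH 7.0 HEPES buffer containing 1 uM ZnSO4 and 0.01% Tween20.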
# [21] = target: Glutathione peroxidase 1 (Homo sapiens) (UniProt P07203); assay: Primary qHTS Assay for Inhibitors of Recombinant Selenoprotein Glutathione Peroxidase 1 (GPX1) (AID 1845191); also: nearly all actives have a fitted effect of over 65% in size
# In short: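 GPX1 10 nM, GR 100 nM, GSH 1 mM, NADPH 0.5 mM, CHP 0.5 mM (final). 30-min cpd preincubation, RT. Ex340/Em450 read t=0, t=15 min.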
# [22] = target: Phospholipid hydroperoxide glutathione peroxidase GPX4 (Homo sapiens) (UniProt P36969); assay: Primary qHTS Assay for Inhibitors of Recombinant Selenoprotein Glutathione Peroxidase 4 (GPX4) (AID 1845192); conditions: outcome: dose series up to 50 µM unless noted; also: nearly all actives have a fitted effect of over 65% in size
# In short: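 qHTS, GR-coupled: GPX4 200 nM + cpd 30 min RT → GSH 1 mM, NADPH 0.5 mM, GR 100 nM → CHP 0.5 mM start; fluor 340/450 at t0 and t15 min; no-enzyme wells as control.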
# T2 sequence (P78324 whole entry, looked up, the tested form may be a part): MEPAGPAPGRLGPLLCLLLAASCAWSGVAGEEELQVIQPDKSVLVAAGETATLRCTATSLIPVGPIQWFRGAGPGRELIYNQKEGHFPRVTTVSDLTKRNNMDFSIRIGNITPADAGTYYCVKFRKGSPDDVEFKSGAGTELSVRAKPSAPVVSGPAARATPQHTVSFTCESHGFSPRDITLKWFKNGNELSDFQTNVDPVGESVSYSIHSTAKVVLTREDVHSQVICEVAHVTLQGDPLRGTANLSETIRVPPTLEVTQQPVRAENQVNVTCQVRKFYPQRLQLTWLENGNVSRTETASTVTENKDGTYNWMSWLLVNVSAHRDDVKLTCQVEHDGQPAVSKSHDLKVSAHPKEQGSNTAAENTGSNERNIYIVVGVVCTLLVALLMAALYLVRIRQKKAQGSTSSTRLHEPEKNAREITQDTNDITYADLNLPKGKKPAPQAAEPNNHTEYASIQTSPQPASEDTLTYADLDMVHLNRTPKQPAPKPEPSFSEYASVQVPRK
# T2 sequence (Q08722 whole entry, looked up, the tested form may be a part): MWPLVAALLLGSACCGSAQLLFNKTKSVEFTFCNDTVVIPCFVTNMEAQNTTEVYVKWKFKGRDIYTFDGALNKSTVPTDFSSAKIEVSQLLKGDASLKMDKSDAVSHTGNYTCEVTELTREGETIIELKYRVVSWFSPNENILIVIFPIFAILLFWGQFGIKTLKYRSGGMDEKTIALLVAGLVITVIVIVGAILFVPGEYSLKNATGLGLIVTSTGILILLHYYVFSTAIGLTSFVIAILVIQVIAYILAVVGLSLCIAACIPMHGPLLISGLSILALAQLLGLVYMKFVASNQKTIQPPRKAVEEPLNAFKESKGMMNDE
# T1 sequence (P35557 whole entry, looked up): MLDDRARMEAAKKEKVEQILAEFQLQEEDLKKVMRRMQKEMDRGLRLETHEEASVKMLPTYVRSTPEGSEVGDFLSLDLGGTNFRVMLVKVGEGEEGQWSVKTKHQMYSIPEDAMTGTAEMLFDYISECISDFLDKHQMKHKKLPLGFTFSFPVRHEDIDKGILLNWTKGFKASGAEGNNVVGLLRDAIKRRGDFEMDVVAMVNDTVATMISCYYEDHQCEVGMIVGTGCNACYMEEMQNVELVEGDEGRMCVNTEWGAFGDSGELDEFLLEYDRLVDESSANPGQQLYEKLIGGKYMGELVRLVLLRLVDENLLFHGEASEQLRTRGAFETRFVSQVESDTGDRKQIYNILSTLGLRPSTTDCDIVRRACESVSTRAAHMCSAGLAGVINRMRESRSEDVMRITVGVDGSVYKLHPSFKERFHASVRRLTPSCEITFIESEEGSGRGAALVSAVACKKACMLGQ
# T1 sequence (Q14397 whole entry, looked up): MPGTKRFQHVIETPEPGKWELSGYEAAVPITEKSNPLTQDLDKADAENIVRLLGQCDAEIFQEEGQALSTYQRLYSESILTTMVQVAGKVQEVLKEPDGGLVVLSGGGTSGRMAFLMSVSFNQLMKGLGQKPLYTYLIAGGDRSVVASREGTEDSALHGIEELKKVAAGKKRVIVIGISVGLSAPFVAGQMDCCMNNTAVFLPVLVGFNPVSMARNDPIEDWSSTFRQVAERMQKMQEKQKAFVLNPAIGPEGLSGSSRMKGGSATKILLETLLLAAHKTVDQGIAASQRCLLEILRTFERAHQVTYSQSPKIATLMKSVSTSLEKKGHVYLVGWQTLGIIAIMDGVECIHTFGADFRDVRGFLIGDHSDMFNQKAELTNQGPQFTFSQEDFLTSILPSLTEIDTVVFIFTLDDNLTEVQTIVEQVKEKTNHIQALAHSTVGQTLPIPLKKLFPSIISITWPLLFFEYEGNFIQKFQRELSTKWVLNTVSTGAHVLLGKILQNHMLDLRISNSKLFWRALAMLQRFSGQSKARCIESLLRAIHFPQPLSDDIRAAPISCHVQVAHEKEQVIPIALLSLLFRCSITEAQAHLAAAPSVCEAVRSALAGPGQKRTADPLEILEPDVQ
# Arylsulfatase A (Homo sapiens), sequence (P15289 whole entry, looked up): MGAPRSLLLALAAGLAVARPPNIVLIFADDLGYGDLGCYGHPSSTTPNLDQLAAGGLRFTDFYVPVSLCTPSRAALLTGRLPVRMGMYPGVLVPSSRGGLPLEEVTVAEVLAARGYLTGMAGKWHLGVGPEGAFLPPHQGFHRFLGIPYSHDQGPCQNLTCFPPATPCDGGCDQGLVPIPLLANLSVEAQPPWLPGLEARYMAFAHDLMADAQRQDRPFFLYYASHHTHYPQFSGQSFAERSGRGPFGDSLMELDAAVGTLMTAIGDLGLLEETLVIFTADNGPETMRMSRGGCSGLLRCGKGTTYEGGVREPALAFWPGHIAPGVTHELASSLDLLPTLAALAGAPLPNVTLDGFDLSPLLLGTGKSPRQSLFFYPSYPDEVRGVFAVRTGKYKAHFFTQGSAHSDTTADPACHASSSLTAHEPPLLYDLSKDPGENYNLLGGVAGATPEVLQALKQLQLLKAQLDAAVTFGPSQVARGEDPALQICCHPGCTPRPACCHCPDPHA
# Single-stranded DNA cytosine deaminase (Homo sapiens), sequence (Q9GZX7 whole entry, looked up): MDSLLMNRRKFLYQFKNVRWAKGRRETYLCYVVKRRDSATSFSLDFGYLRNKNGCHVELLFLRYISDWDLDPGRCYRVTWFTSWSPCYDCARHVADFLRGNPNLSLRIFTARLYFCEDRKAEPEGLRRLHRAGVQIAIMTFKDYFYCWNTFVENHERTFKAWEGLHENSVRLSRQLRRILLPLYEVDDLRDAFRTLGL
# Papain (Carica papaya), sequence (P00784 whole entry, looked up): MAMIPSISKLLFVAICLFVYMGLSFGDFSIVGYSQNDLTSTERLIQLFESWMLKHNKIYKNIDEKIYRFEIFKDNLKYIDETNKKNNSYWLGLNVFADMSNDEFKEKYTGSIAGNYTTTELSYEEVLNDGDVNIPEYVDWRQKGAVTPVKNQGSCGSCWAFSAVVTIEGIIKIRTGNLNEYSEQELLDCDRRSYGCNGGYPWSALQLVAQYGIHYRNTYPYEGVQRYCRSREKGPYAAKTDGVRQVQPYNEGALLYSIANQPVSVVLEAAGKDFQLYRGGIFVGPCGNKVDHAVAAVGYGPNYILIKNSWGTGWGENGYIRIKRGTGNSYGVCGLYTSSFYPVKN
# Atrial natriuretic peptide receptor 2 (Homo sapiens), sequence (P20594 whole entry, looked up): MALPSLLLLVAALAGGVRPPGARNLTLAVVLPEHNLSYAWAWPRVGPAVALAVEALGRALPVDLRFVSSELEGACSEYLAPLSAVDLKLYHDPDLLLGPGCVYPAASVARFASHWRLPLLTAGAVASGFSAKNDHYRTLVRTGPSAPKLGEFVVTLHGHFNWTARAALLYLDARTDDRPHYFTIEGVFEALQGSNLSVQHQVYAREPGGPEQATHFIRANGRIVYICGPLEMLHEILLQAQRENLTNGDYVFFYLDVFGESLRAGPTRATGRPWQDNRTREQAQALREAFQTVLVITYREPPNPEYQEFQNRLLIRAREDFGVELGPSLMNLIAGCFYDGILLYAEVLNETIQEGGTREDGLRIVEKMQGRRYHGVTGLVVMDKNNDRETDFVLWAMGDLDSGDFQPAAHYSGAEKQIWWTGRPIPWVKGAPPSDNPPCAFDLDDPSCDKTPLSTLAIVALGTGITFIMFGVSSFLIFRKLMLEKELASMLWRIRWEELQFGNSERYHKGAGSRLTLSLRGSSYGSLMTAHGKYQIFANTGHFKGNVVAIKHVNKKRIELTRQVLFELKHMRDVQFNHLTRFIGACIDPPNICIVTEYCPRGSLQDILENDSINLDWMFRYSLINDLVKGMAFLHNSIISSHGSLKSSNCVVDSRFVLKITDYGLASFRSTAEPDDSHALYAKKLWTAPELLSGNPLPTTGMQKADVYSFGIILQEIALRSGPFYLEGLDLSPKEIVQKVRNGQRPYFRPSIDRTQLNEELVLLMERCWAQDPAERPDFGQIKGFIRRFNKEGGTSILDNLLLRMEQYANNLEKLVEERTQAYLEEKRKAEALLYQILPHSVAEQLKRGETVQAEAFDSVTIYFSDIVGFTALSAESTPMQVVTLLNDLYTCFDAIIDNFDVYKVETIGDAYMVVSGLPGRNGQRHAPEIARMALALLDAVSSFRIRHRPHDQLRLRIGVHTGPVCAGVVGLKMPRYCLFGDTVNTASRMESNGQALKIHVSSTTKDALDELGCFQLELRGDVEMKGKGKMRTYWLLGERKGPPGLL
# Glutathione peroxidase 1 (Homo sapiens), sequence (P07203 whole entry, looked up): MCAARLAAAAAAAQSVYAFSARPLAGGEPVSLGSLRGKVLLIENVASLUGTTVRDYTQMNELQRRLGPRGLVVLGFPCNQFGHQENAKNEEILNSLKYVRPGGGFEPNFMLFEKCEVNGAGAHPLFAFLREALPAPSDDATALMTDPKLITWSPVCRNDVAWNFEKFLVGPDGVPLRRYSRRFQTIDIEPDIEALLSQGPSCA
# Metallo-beta-lactamase type 2 (Klebsiella pneumoniae), sequence (C7C422 whole entry, looked up): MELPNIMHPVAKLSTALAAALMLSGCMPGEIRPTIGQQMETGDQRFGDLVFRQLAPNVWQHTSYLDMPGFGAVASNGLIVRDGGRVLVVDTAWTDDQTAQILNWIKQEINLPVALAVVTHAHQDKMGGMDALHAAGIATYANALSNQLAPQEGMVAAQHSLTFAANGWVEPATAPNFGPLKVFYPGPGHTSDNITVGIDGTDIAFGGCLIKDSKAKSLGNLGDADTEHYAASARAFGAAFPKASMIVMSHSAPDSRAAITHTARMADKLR
# Phospholipid hydroperoxide glutathione peroxidase GPX4 (Homo sapiens), sequence (P36969 whole entry, looked up): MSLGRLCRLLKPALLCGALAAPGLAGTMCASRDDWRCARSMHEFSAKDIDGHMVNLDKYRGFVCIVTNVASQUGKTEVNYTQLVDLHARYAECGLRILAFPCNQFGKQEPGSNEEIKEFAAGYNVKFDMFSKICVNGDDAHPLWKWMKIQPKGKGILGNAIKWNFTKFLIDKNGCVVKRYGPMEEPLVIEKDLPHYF
smiles,measurement,setting,value
O=C1c2ccccc2C(=O)c2c(NCCc3ccc(O)cc3)ccc(NCCc3ccc(O)cc3)c21,outcome,[1],inactive
same,outcome,[2],inactive
same,Potency,[3],9.53 µM (active)
same,outcome,[4],inactive
same,Potency,[5],inactive
same,outcome,[6],inactive
same,outcome,[7],inactive
same,outcome,[8],inactive
same,Potency,[9],11.7 µM (active)
same,Potency,[10],12 µM (active)
same,Potency,[11],13.1 µM (active)
same,outcome,[12],inactive
same,outcome,[13],inactive
same,Potency,[14],1.85 µM (active)
same,outcome,[15],inactive
same,outcome,[16],inactive
same,outcome,[17],inactive
same,Potency,[18],inactive
same,Potency,[19],inactive
same,Potency,[20],inactive
same,Potency,[21],inactive
same,Potency,[22],inactive
